Records with an inconclusive call do not appear. Calls of active or inactive are those of the source. Rule for the calls, unless noted: active = hit-call score of the fitted dose curve at least 0.9, where 1 is the maximum; inconclusive = response in the unintended direction; inactive = score below 0.9.

Read-out in one assay: kallikrein-3 (KLK3), KLK3 (gene 354)
In words: LTEA_HepaRG_KLK3: Life Technologies and Expression Analysis (LTEA) Assay for kallikrein-3 (KLK3) using HepaRG (AID 2283652; active = hit-call score of the fitted dose curve at least 0.9, where 1 is the maximum; inactive = score below 0.9). Particulars: mRNA level, 48 h; actives raise or lower the signal. Put shortly: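 Differentiated human HepaRG cells in serum-free induction medium exposed 48 h in duplicate, eight-point half-log series from 100 uM in 0.5% DMSO. KLK3 mRNA by qRT-PCR, normalised to ACTB, GAPDH, POLR2A; bidirectional fit versus DMSO.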
On to `CCCCC(CC)CO` (configuration not stated), for which the molecule was classed as inactive.
For the molecule `CCCCCCC(CCCCCCCCCCC(=O)OCC(COC(C)=O)OC(C)=O)OC(C)=O` (configuration not stated), the molecule was classed as inactive.
Consider `CCC(C)N(C)C(=O)c1cc2ccccc2c(-c2ccccc2Cl)n1` (configuration not stated), for which the result was inactive.
Take `CN(C)CCCN1c2ccccc2Sc2ccc(Cl)cc21`: the molecule was classed as inactive.

Read-out in another assay: solute carrier (SLC22A6), SLC22A6 (gene 9356)
In words: LTEA_HepaRG_SLC22A6: Life Technologies and Expression Analysis (LTEA) Assay for solute carrier (SLC22A6) using HepaRG (AID 2283653; active = hit-call score of the fitted dose curve at least 0.9, where 1 is the maximum; inactive = score below 0.9). Particulars: mRNA level, 48 h; actives raise or lower the signal. A digest of the protocol:
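Differentiated human HepaRG cells were exposed for 48 h in serum-free induction medium to eight concentrations (top 100 uM, half-log steps, 0.5% DMSO), in duplicate. SLC22A6 mRNA was quantified by qRT-PCR, normalised to ACTB, GAPDH and POLR2A, and fitted bidirectionally against DMSO.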
Take `CCCCC(CC)CO` (configuration not stated): the outcome was inactive.
The same measure, in the same setting: the result for `CCCCCCC(CCCCCCCCCCC(=O)OCC(COC(C)=O)OC(C)=O)OC(C)=O` (configuration not stated) reads “inactive”.
On the same count and under the same terms, the result for `CCC(C)N(C)C(=O)c1cc2ccccc2c(-c2ccccc2Cl)n1` (configuration not stated) reads “inactive”.
On the same count and under the same terms, the result for `CN(C)CCCN1c2ccccc2Sc2ccc(Cl)cc21` reads “inactive”.

Tested on in another assay: not listed separately
In words: Tanguay_ZF_120hpf_SWIM_legacy: (Legacy) Oregon State University Tanguay Lab 120 Hour Post-fertilization zebrafish Assay for Swim Bladder Malformation (AID 2283654).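 Note: swim bladder malformation in each larva scored yes or no under brightfield.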
Conditions: not given
Put shortly:
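Dechorionated wild-type Tropical 5D zebrafish embryos, one per well from 6 hpf, were statically exposed at 28C until 120 hpf in 0.64% DMSO. Swim bladder malformation scored as present/absent by brightfield microscopy; not scored in dead larvae.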
Turning to `CCc1cc(C2=C(C(=O)O)N(c3ccccc3C(F)(F)F)S(=O)(=O)c3ccccc32)cc2c1OCO2`, the outcome was inactive.
The same measure, in the same setting: the result for `CC(=O)S[C@H](C(=O)N[C@H]1Cc2ccccc2[C@H]2CCC[C@@H](C(=O)O)N2C1=O)C(C)C` reads “inactive”.
Take `O=C1c2c(O)cccc2Cc2cccc(O)c21`: the call was inactive.
Still for that read-out and setting: then `NC(=Nc1ccccc1)Nc1ccccc1`, with “inactive”; and `COC(=O)CCC(=O)OC`, with “inactive”; and `CN(C)C(=O)NC1(c2ccccc2)CCN(CCC[C@]2(c3ccc(Cl)c(Cl)c3)CCCN(C(=O)c3ccccc3)C2)CC1`, with “inactive”.
Regarding `Oc1ccccc1O`, the result was inactive.
With `CCCCC(CC)CO` (configuration not stated), the molecule was called inactive.
In the case of `Cc1c(C)c2c(c(C)c1O)CCC(C)(COc1ccc(CC3SC(=O)NC3=O)cc1)O2` (configuration not stated), the molecule was called inactive.
Still for that read-out and setting: then `CCCC[C@H]1CN(CC2CCOCC2)C(=O)OC12CCN(C1(C)CCN(C(=O)c3c(C)ncnc3C)CC1)CC2`, with “inactive”.
With `CCCCc1nc2cccnc2n1Cc1ccc(-c2ccccc2-c2nnn[nH]2)cc1`, the molecule was classed as inactive.
Same read-out and setting: the result for `CCCCCCC(CCCCCCCCCCC(=O)OCC(COC(C)=O)OC(C)=O)OC(C)=O` (configuration not stated) reads “inactive”; that for `O=C(O)CN(CC(=O)O)CC(=O)O`, “inactive”.
The same measure, in the same setting: the result for `S=c1[nH]c2ccccc2s1` reads “inactive”.
Consider `CS(=O)(=O)c1ccc([C@@H](C[C@H]2CCC(=O)C2)C(=O)Nc2cnccn2)cc1Cl`, for which the molecule was called inactive.
For the molecule `CCOCCOCCO`, the molecule was classed as inactive.
Turning to `CN(C)CCCN(C)CCCN(C)C`, the call was inactive.
Still for that read-out and setting: then `O=[Si]=O`, with “inactive”.
Consider `CCC(C)N(C)C(=O)c1cc2ccccc2c(-c2ccccc2Cl)n1` (configuration not stated), for which the AC50 is 18.5 µM (active).
As to `O=C(O)c1[nH]n(-c2ccc(S(=O)(=O)O)cc2)c(=O)c1N=Nc1ccc(S(=O)(=O)O)cc1`, the call was inactive.
Still for that read-out and setting: then `CN(C)CCCN1c2ccccc2Sc2ccc(Cl)cc21`, with “inactive”; and `COC(=O)CCCC(=O)OC`, with “inactive”.
On to `CC1(C)C(=O)NC(=O)N1CO`, for which the molecule was called inactive.
As to `Cc1ccc(C(C)(C)C)c(O)c1`, the call was inactive.
For `CCCCCCCCCCCCCCOS(=O)(=O)O`, the molecule was called inactive.
Turning to `COc1ccc(OC(F)(F)F)cc1CN[C@H]1CCCN[C@H]1c1ccccc1`, the molecule was called inactive.

Tested on in a further assay: not listed separately
Briefly: Tanguay_ZF_120hpf_TRUN_legacy: (Legacy) Oregon State University Tanguay Lab 120 Hour Post-fertilization zebrafish Assay for Truncated Body (AID 2283655).
Conditions: not given
A digest of the protocol:
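Tropical 5D wild-type embryos, dechorionated with pronase at 4 hpf, were placed singly in wells at 6 hpf and statically exposed at 28C until 120 hpf, final DMSO 0.64%. Truncated body was scored present/absent by brightfield microscopy.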
With `CCc1cc(C2=C(C(=O)O)N(c3ccccc3C(F)(F)F)S(=O)(=O)c3ccccc32)cc2c1OCO2`, the call was inactive.
For `CC(=O)S[C@H](C(=O)N[C@H]1Cc2ccccc2[C@H]2CCC[C@@H](C(=O)O)N2C1=O)C(C)C`, the molecule was called inactive.
In the case of `O=C1c2c(O)cccc2Cc2cccc(O)c21`, the outcome was inactive.
On the same count and under the same terms, then `NC(=Nc1ccccc1)Nc1ccccc1`, with “inactive”; and `COC(=O)CCC(=O)OC`, with “inactive”; and `CN(C)C(=O)NC1(c2ccccc2)CCN(CCC[C@]2(c3ccc(Cl)c(Cl)c3)CCCN(C(=O)c3ccccc3)C2)CC1`, with “inactive”.
Still for that read-out and setting: the result for `Oc1ccccc1O` reads “inactive”.
Take `CCCCC(CC)CO` (configuration not stated): the molecule was called inactive.
As to `Cc1c(C)c2c(c(C)c1O)CCC(C)(COc1ccc(CC3SC(=O)NC3=O)cc1)O2` (configuration not stated), the call was inactive.
Same read-out and setting: the result for `CCCC[C@H]1CN(CC2CCOCC2)C(=O)OC12CCN(C1(C)CCN(C(=O)c3c(C)ncnc3C)CC1)CC2` reads “inactive”; that for `CCCCc1nc2cccnc2n1Cc1ccc(-c2ccccc2-c2nnn[nH]2)cc1`, “inactive”.
Still for that read-out and setting: the result for `Oc1ccc(O)cc1` reads “inactive”; that for `CCCCCCC(CCCCCCCCCCC(=O)OCC(COC(C)=O)OC(C)=O)OC(C)=O` (configuration not stated), “inactive”.
Take `O=C(O)CN(CC(=O)O)CC(=O)O`: the molecule was classed as inactive.
With `S=c1[nH]c2ccccc2s1`, the concentration at half-maximal activity (AC50) is 11.4 µM (active).
`CS(=O)(=O)c1ccc([C@@H](C[C@H]2CCC(=O)C2)C(=O)Nc2cnccn2)cc1Cl`: the call was inactive.
Regarding `CCc1nc(N)nc(N)c1-c1ccc(Cl)cc1`, the result was inactive.
Take `COC(=O)[C@H]1[C@H]2C[C@@H]3c4[nH]c5cc(OC)ccc5c4CCN3C[C@H]2C[C@@H](OC(=O)c2cc(OC)c(OC)c(OC)c2)[C@@H]1OC`: the molecule was classed as inactive.
Turning to `CCOCCOCCO`, the molecule was called inactive.
For `O=[Si]=O`, the molecule was classed as inactive.
The same measure, in the same setting: then `CCC(C)N(C)C(=O)c1cc2ccccc2c(-c2ccccc2Cl)n1` (configuration not stated), with “inactive”; and `O=C(O)c1[nH]n(-c2ccc(S(=O)(=O)O)cc2)c(=O)c1N=Nc1ccc(S(=O)(=O)O)cc1`, with “inactive”; and `CN(C)CCCN1c2ccccc2Sc2ccc(Cl)cc21`, with “inactive”.
`COC(=O)CCCC(=O)OC`: the result was inactive.
Turning to `CC1(C)C(=O)NC(=O)N1CO`, the call was inactive.
With `Cc1ccc(C(C)(C)C)c(O)c1`, the molecule was classed as inactive.
On to `CCCCCCCCCCCCCCOS(=O)(=O)O`, for which the concentration at half-maximal activity (AC50) was 31.3 µM (active).
`COc1ccc(OC(F)(F)F)cc1CN[C@H]1CCCN[C@H]1c1ccccc1`: the outcome was inactive.
